# Source: PubChem (National Center for Advancing Translational Sciences (NCATS))
# Cruzain inh noDet: inhibitors of Trypanosoma cruzi cruzain without detergent. purified cruzain, Z-FR-AMC fluorescence, no detergent. P25779. AID 1476. 200,000 tested, 2.3% active. Potency, µM, inactives show max response, negative = inhibition, actives largely listed as inhibitors;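 further: plate controls were enzyme without inhibitor for no effect and buffer without enzyme for full effect; nearly all actives have a fitted effect of over 40% in size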
# Target sequence (P25779 123-467 limits assumed): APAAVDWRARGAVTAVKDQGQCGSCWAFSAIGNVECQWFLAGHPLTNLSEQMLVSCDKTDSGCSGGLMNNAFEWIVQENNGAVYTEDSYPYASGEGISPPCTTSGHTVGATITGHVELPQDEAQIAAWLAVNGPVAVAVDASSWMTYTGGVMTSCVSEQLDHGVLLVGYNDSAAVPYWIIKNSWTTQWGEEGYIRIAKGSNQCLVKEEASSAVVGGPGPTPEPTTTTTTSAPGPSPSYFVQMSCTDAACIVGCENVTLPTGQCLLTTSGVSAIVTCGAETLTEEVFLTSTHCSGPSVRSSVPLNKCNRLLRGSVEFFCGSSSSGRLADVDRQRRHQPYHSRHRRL
#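 Purified cruzain at 1.5 nM, pre-incubated 15 min with compound at room temperature in 100 mM sodium acetate pH 5.5, 5 mM DTT, 0.00005% Triton X-100. Reaction started with 2 uM Z-FR-AMC; AMC fluorescence increase over 60 s gives rate.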
# Cruzain inh Det: inhibitors of Trypanosoma cruzi cruzain with detergent | P25779 | purified cruzain, Z-FR-AMC fluorescence, 0.01% Triton | Potency, µM, for inactives: max response, negative = inhibition, actives largely listed as inhibitors | 200,000 tested, 0.43% active;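 further: plate controls were neutral wells for no effect and buffer without enzyme for full effect; nearly all actives have a fitted effect of over 40% in size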
#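 Cruzain (1.5 nM) preincubated 15 min at RT with compound in 100 mM sodium acetate pH 5.5, 5 mM DTT, 0.01% Triton X-100. Reaction started with 2 uM Z-FR-AMC; AMC fluorescence (ex 360/em 450 nm) change over 60 s gave rate.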
# Starred values were filed as active, the others as inactive; ? = inconclusive. Shown are actives, neighbours in structure and some others; about 2.4% of the full set was active somewhere. The call rests on the fitted dose curve; in most records, active means well fitted curve in the direction sought with a large enough effect; inconclusive means small, poorly fitted or top-dose-only effect, or another doubt; inactive means no such curve, though single readings can be large; an effect the other way counts as inactive or inconclusive. Potency means the concentration at half of the fitted maximal effect.
SMILES,Cruzain inh noDet,Cruzain inh Det
Cc1cccc(-n2cc(-c3ccccc3)c3c(NC(C)C)ncnc32)c1,-1.4%,-3.0%
CCOC(=O)c1ccc(NC(=O)Cn2cnc3sc(C(=O)OCC)c(C)c3c2=O)cc1,-6.3%,0.6%
CCOC(=O)c1c(NC(=O)CSc2c[nH]c3ccccc23)sc2c1CCC2,31.6µM*,-5.2%
COc1cc(CN(C(=O)Nc2cccc(Cl)c2)c2ccccn2)cc(OC)c1OC,-2.8%,0.1%
COc1ccc(N(C(=O)c2ccc(C(C)(C)C)cc2)S(=O)(=O)c2ccc(Cl)cc2)cc1,10µM*,-2.8%
O=C(Nc1cccc(Cl)c1N1CCCCC1)c1ccc(N2CCOCC2)c([N+](=O)[O-])c1,-2.1%,-7.1%
CCc1ccc(C(=O)COC(=O)C(Cc2ccccc2)NC(=O)C2CCC(C)CC2)cc1 (configuration not stated),-14.8%,7.5%
Cc1ccc(C)c2[nH]c(=O)c(CN(Cc3cccs3)C(=S)NCc3ccco3)cc12,20µM*,-1.8%
Cc1cc(Cl)ccc1OCC(=O)O,5.9%,4.0%
COc1cccc(CN2C(=O)c3ccccc3Sc3ccc(C(=O)N(C)Cc4ccccc4)cc32)c1,-23.3%,-4.8%
CC1=C(C(=O)Nc2ccccc2)C(c2ccccc2Cl)n2ncc(C(=O)Nc3cccc(C)c3)c2N1 (configuration not stated),20µM*,-5.3%
CCOc1ccc(-c2cc3nc(C4CCN(C(=O)OC(C)(C)C)CC4)c(C(=O)Nc4cccc(Cl)c4C)cn3n2)cc1,7.94µM*,-5.3%
CCOC(=O)c1c(NC(=O)Nc2cccc(Cl)c2)sc(C)c1C,25.1µM*,-0.4%
COc1cc(OC)c(NS(=O)(=O)c2c(C)nc3sc(C)cn3c2=O)cc1Cl,9.9%,-4.4%
Cc1ccc2cc(/C=N/NC(=O)[C@H](C)NC(=O)OC(C)(C)C)c(Cl)nc2c1,2.5%,-1.2%
COc1ccc(/C=C/C(=O)Nc2ccc(-n3nncc3-c3ccc(OC)c(OC)c3)cc2)cc1OC,?,-14.7%
NNC(=O)c1ccc(COc2ccccc2)cc1,8.8%,-1.3%
COc1ccccc1N1Cc2ccccc2C1,15.8µM*,-3.7%
Cc1cccc2sc(NNC(=O)c3ccc(S(=O)(=O)N4CCCC(C)C4)cc3)nc12 (configuration not stated),-23.4%,-0.4%
O=[N+]([O-])c1ccc(/C=C/c2ccc3cccc([N+](=O)[O-])c3n2)cc1,12.6µM*,-5.6%
CC[C@H](C)[C@H](NC(=O)[C@H](Cc1ccc(O)cc1)NC(=O)[C@@H](N)C(C)C)C(=O)N[C@@H](Cc1cnc[nH]1)C(=O)N1CCC[C@H]1C(=O)N[C@@H](Cc1ccccc1)C(=O)O,15.8µM*,14.1µM*
CCOc1ccccc1NC(=O)CN1C(=O)COc2ccc(S(=O)(=O)N3CCCCC3)cc21,-6.2%,-2.4%
CCCCn1c(SCC(=O)c2ccccc2)nc2sc3c(c2c1=O)CCCC3,-10.7%,0.2%
O=C(CSc1nc(-c2ccccc2F)nc2nc[nH]c12)Nc1c(Cl)cc(Cl)cc1Cl,6.31µM*,-4.0%
CC[C@H](C)[C@@H](NC(=O)O[C@@H]1Cc2cc(OC)ccc2O[C@H]1c1cccc(OC)c1)C(=O)OC,4.3%,-4.2%
SMILES,Cruzain inh noDet,Cruzain inh Det
O=C(COC(=O)CNC(=O)c1ccccc1F)Nc1ccc2c(c1)OCCO2,3.16µM*,8.91µM*
Cc1ccc(C)c(N2CCN(CCCNC(=O)Cn3ncc4c5ccccc5n(C)c4c3=O)CC2)c1,8.9%,-4.4%
COc1cc2ccccc2cc1C(=O)Nc1ccccc1N1CCN(S(C)(=O)=O)CC1,25.1µM*,-5.8%
N#Cc1ccc(CN2CCC3(CC2)CCN(C(=O)c2cnccn2)CC3)cc1,0.4%,1.0%
COc1ccc(N2CCN(c3oc(-c4ccccc4C)nc3S(=O)(=O)c3ccccc3)CC2)cc1,12.6µM*,-4.3%
COc1ccc(NC(=O)Nc2cccc(OCc3cc(=O)n4cccc(C)c4n3)c2)c(OC)c1,?,-0.1%
N#CC1=C2N=C(N)c3c(sc4c3CCCCC4)N2C2=C(C(=O)CCC2)C1c1ccccc1 (configuration not stated),25.1µM*,-1.1%
Cc1cc(Br)cc(C)c1NC(=O)c1sc2ncn(Cc3cccc(F)c3)c(=O)c2c1C,4.8%,-2.4%
CC1CCC/C(=N\NC(=S)NCc2ccccc2)C1 (configuration not stated),-1.7%,-1.2%
COc1cc2[nH]c(=O)n(Cc3ccc(C(=O)N4CCN(c5cccc(C)c5C)CC4)cc3)c(=O)c2cc1OC,-7.9%,0.5%
Cc1cc(C)c2nc(NC(=O)c3cccc(S(=O)(=O)N4CCc5ccccc54)c3)sc2c1,3.98µM*,0.3%
COC(=O)c1sccc1NC(=S)N1CCN(c2cccc(C)c2C)CC1,15.8µM*,-2.1%
Oc1c(C(c2ccccc2)N2CCN(Cc3ccccc3)CC2)sc2nc(-c3ccco3)nn12 (configuration not stated),-7.1%,0.5%
Cc1c(Cc2ccc3c(c2)OCO3)sc(NC(=O)c2ccc3ccccc3c2)c1C(N)=O,10µM*,-1.5%
O=C(C(Cc1ccccc1)N1C(=O)C2C3C=CC(C3)C2C1=O)N1CCCCCC1 (configuration not stated),15.9%,-0.5%
CCCn1c2c(c(O)c(C(=O)NCc3ccccc3)c1=O)CCCC2,-0.7%,-3.1%
O=C(NCc1ccco1)C(Cc1ccccc1)N1C(=O)C2C3C=CC(C3)C2C1=O (configuration not stated),-29.9%,25.1µM*
CCOc1ccc(NC(=O)C2CCN(C(=O)N3CC(C)Oc4ccc(Cl)cc43)CC2)cc1 (configuration not stated),-29.1%,-0.1%
COc1cc2c(C#N)c(N3CCc4ccccc4C3)nc(N)c2c(N)n1,12.6µM*,-8.6%
Cc1c(C(=O)OCCOc2ccccc2)[nH]c2c1C(=O)CC(c1ccccc1Cl)C2 (configuration not stated),5.0%,-2.4%
CC1Cc2ccccc2N1Cc1nc2cc(C(F)(F)F)ccc2c(=O)[nH]1 (configuration not stated),25.1µM*,1.3%
CCC(=O)Nc1ccc(/C(C)=N\NC(=O)c2ccc(C)s2)cc1,-6.0%,-5.7%
COc1ccc(-n2nnnc2SCC(=O)c2ccc3c(c2)OCCO3)c(OC)c1,?,0.3%
Nc1ccc(N2CCN(c3cccc(Cl)c3)CC2)cc1,15.8µM*,-5.9%
CSc1nc(N2CCN(CCO)CC2)c2sc3nc(-c4ccco4)c4c(c3c2n1)CCC4,-1.2%,-16.1%
SMILES,Cruzain inh noDet,Cruzain inh Det
Cc1cccc(CSc2ncc(Cl)c(C(=O)Nc3sc4c(c3C#N)CCCC4)n2)c1,-7.8%,-1.7%
COc1ccc(-c2onc3ccc(Cl)cc23)cc1,-4.7%,-5.1%
O=C(O)CCC(=O)Nc1nc(-c2ccccc2)cs1,-10.0%,1.7%
CC(=O)N1CCc2c(sc3c2c(=O)n(Cc2ccccc2)c(=O)n3Cc2cccc(Cl)c2)C1,?,-4.9%
Cc1ccc2nc(-c3ccc(NC(=O)COc4ccc(Cl)c(C)c4)cc3)sc2c1,13.5%,-6.0%
O=C(CSc1nc2ccccc2s1)NCCOc1ccccc1,-0.1%,-5.5%
O=C(CNC(=O)c1ccc(F)cc1)OCc1cc(=O)n2ccsc2n1,-0.2%,-6.6%
COc1cccc(CNS(=O)(=O)c2ccc3[nH]c4c(c3c2)CCCCC4)c1,-24.9%,-14.2%
CC(C)NC(=O)c1cc2cc([N+](=O)[O-])ccc2s1,8.7%,1.8%
CCOC(=O)C1CCN(C(=O)Cn2ncc3c4ccccc4n(Cc4ccccc4F)c3c2=O)CC1,?,-2.5%
O=S(=O)(Nc1cccc(Cl)c1)c1ccc2[nH]c3c(c2c1)CCCCCC3,-27.1%,4.3%
Cc1ccc(NS(=O)(=O)c2cnc(N)nc2)c(C)c1,-0.8%,-3.0%
Cc1cc(Cl)ccc1OCC(=O)N1CCC(c2nc3ccccc3o2)CC1,?,-9.9%
COc1ccc2c(c1)c(=O)c(S(=O)(=O)c1ccccc1)cn2CC(=O)Nc1ccc2c(c1)OCO2,8.5%,-6.7%
Cc1ccccc1C(=O)NC(=S)Nc1sc2c(c1C#N)CCC(C)C2 (configuration not stated),15.8µM*,1.9%
N#Cc1sc2nc(-c3cccs3)cc(-c3ccc(Cl)cc3)c2c1N,12.6µM*,1.2%
CCc1ccc(NC(=O)c2sc3nc(C)cc(C)c3c2NC(=O)c2ccccc2OC)cc1,5.4%,0.4%
COc1cc(C(=O)NCC(c2ccc3c(c2)OCO3)N2CCOCC2)cc(OC)c1OC (configuration not stated),-0.8%,0.2%
